Measured values published in PubChem BioAssay AID504847 (National Center for Advancing Translational Sciences (NCATS), 2011).
The whole screen tested about 400,000 compounds, of which about 3,700 (0.93%) were called active. Inconclusive results (about 3%) are left out. The sample holds actives, similar compounds and a random draw of the others, so the mix is not that of the screen. Calls follow the shape of the dose curve; as a rule, active = well fitted inhibition curve with a large enough effect; inconclusive = small, poorly fitted or top-dose-only effect, or another doubt; inactive = no such curve, though single readings can be large or run the other way.
% is scaled to controls: 0 for no effect and ±100 for the full control effect; potency is read from the fitted curve at half-maximal effect.

These molecules were tested against Vitamin D3 receptor (Homo sapiens) (UniProt P11473) (assay: Inhibitors of the vitamin D receptor (VDR): qHTS). Settings: VDR-SRC2-3 peptide fluorescence polarization, 2 h; max response, negative = inhibition: hits give low values.
Chain of Vitamin D3 receptor (Homo sapiens) (P11473 whole entry, looked up): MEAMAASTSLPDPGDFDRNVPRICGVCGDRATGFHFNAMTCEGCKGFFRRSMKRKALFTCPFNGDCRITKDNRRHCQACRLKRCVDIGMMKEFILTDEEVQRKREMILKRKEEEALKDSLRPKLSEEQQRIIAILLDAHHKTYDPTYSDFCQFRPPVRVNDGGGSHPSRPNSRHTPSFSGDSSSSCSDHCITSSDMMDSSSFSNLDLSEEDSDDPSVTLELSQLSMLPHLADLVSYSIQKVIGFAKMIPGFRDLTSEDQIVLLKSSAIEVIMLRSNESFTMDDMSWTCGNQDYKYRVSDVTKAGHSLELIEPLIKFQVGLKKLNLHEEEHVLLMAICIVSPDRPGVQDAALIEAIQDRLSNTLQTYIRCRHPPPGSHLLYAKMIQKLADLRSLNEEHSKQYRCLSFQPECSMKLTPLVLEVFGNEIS
In short: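 Fluorescence polarization assay measuring small-molecule disruption of VDR binding to the coregulator peptide SRC2-3. Compounds were pin-transferred (23 nl) into the reagent mix and incubated 2 h at room temperature before reading.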
For `OCCN1CCN(CC/C=C2\c3ccccc3Sc3ccc(C(F)(F)F)cc32)CC1`, the max response, negative = inhibition was -15.9% (inactive).
In the case of `O=C(NNC1CC(=O)N(c2cccc(Cl)c2)C1=O)c1cccnc1` (centres undefined), the max response, negative = inhibition is reported as 4.73% (inactive).
For `O=C(Nc1ccccc1-c1ccccc1)c1cccs1`, the Potency was 70.8 µM (active).
With `CCCCC(=O)Nc1c2c(nn1-c1ccc([N+](=O)[O-])cc1)CS(=O)(=O)C2` the max response, negative = inhibition was -18.5% (inactive).
With `Nc1ccc2c(c1)C(=Cc1cccnc1)c1ccccc1-2` the max response, negative = inhibition was -7.1% (inactive).
With `COc1ccc(NC(=O)C(=O)NCc2ccco2)cc1` the max response, negative = inhibition was -7.31% (inactive).
In the case of `O=C(c1ccc2c(=O)n(Cc3ccco3)c(=S)[nH]c2c1)N1CCCC1`, the max response, negative = inhibition is reported as -15.6% (inactive).
For `CCc1ccccc1NC(=O)CSc1nc(C)c(C(=O)Nc2ccccc2)c(-c2ccc(Cl)cc2)c1C#N`, the max response, negative = inhibition was 5.32% (inactive).
With `O=C(c1csnn1)N1CCC2(CC1)CN(c1ncccn1)C2` the max response, negative = inhibition was -1.15% (inactive).
For `CCN(CC)C(=O)CSc1nnc(CNc2ccc(F)cc2)n1Cc1ccco1`, the max response, negative = inhibition was 6.05% (inactive).
With `COc1ccc(NC(=O)C2CCCN(S(=O)(=O)c3cccc4nonc34)C2)cc1Cl` (centres undefined) the max response, negative = inhibition was -11.1% (inactive).
For `COCCNC(=S)Nc1cc(S(=O)(=O)N2CCOCC2)ccc1N1CCCCC1`, the Potency was 35.5 µM (active).
In the case of `COc1cc(/C=N/N2CCN(c3ccccc3)CC2)ccc1OC(C)=O`, the max response, negative = inhibition is reported as -1.69% (inactive).
`O=C(/C=C/c1ccccc1)c1ccccc1O` was tested, and the Potency was 17.8 µM (active).
For `O=C(Nc1cccc(-c2nc3ccccc3o2)c1)c1cccc(Br)c1`, the max response, negative = inhibition was 4.46% (inactive).
For `COc1ccc(Cl)cc1NC(=O)CSc1nc(-c2cccs2)cc(C(F)(F)F)n1`, the max response, negative = inhibition was -17% (inactive).
`CCOC(=O)c1c(NC(=O)Cc2coc3ccc(CC)cc23)sc2c1CCC2` was tested, and the max response, negative = inhibition was 2.49% (inactive).
With `O=C(Nc1ccc2ccccc2c1[N+](=O)[O-])c1ccccc1` the max response, negative = inhibition was -2.31% (inactive).
In the case of `Cc1ccc(SC(CC(=O)c2ccc(C(C)(C)C)cc2)C(=O)O)cc1` (centres undefined), the Potency is reported as 20 µM (active).
In the case of `COc1ccc(-c2nc3ccccc3s2)cc1NC(=O)COc1ccccc1C`, the max response, negative = inhibition is reported as 1.1% (inactive).
For `Cc1ccc(-c2ccc(/C=N/NC(=O)CN3CCOCC3)o2)cc1[N+](=O)[O-]`, the Potency was 2.51 µM (active).
For `CCc1nnc(NC(=O)C2CCN(C(=O)c3ccccc3C)CC2)s1`, the max response, negative = inhibition was 0.925% (inactive).
`COc1cc(C(=O)NCCS(=O)(=O)N2CCN(c3ccccc3)CC2)cc(OC)c1OC` was tested, and the max response, negative = inhibition was 22.4% (inactive).
In the case of `COc1ccccc1NC(=O)[C@H](COCc1ccccc1)NC(=O)OC(C)(C)C`, the max response, negative = inhibition is reported as 6.86% (inactive).
